Records with an inconclusive call do not appear. Calls of active or inactive are those of the source. Unless noted, calls follow the shape of the dose curve; as a rule, active = well fitted curve in the direction sought with a large enough effect in the repeat runs; inconclusive = weak or mixed curves; inactive = no such curve, though single readings can be large; an effect the other way counts as inactive or inconclusive.
What was measured:
[1] = qHTS RealTime-Glo MT Cell Viability Assay in HepG2 cells - 32 hour (AID 1224877); also: nearly all actives have a fitted effect of over 55% in size
In short: (§1)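 Real-time, nonlytic viability: 600 HepG2 cells/well mixed with NanoLuc enzyme plus prosubstrate; 5 h settle, compound (DMSO) added by pintool; luminescence monitored over 40 h at 37 C.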

[2] = A CellTox Green Cytotoxicity Assay to monitor cytotoxicity in HepG2 cells - 24 hour (AID 1224878); also: nearly all actives have a fitted effect of over 45% in size
In short: (§2)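 HepG2, 600 cells/well premixed w/ CellTox Green; 5 h settle, 37 C/5% CO2; pintool cpd add (DMSO); 37 C, 40 h; fluorescence read at 0, 8, 16, 24, 32, 40 h.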

[3] = A CellTox Green Cytotoxicity Assay to monitor cytotoxicity in HepG2 cells - 40 hour (AID 1224879); also: nearly all actives have a fitted effect of over 40% in size
In short: as §2

[4] = qHTS RealTime-Glo MT Cell Viability Assay in HEK293 cells - 0 hour (AID 1224880); also: top concentration of the series differs between compounds; nearly all actives have a fitted effect of over 45% in size
In short: (§3)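 Luminescence readout at each listed time point; HEK293, 600 cells/well, RealTime-Glo MT reagent added with cells; compounds pinned (23 nL in DMSO) after 5 h at 37 C; continuous culture at 37 C.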

[5] = A CellTox Green Cytotoxicity Assay to monitor cytotoxicity in HEK293 cells - 32 hour (AID 1224881); also: nearly all actives have a fitted effect of over 40% in size
In short: (§4)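 Read-out: fluorescence of a cell-impermeant cyanine dye staining DNA of dead cells, proportional to cytotoxicity. HEK293, 600 cells/well with reagent, compound (23 nL DMSO) added after 5 h; reads at 0, 8, 16, 24, 32, 40 h.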

[6] = A CellTox Green Cytotoxicity Assay to monitor cytotoxicity in HepG2 cells - 0 hour (AID 1224882); also: nearly all actives have a fitted effect of over 35% in size
In short: as §2

[7] = A CellTox Green Cytotoxicity Assay to monitor cytotoxicity in HepG2 cells - 32 hour (AID 1224883); also: nearly all actives have a fitted effect of over 50% in size
In short: as §2

[8] = A CellTox Green Cytotoxicity Assay to monitor cytotoxicity in HEK293 cells - 8 hour (AID 1224884); also: nearly all actives have a fitted effect of over 35% in size
In short: as §4

[9] = qHTS RealTime-Glo MT Cell Viability Assay in HepG2 cells - 16 hour (AID 1224885); also: nearly all actives have a fitted effect of over 50% in size
In short: as §1

[10] = qHTS RealTime-Glo MT Cell Viability Assay in HEK293 cells - 24 hour (AID 1224886); also: top concentration of the series differs between compounds; nearly all actives have a fitted effect of over 50% in size
In short: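 Cells + reagent dispensed (600 cells/well, HEK293) → 5 h at 37 C/5% CO2 → 23 nL compound in DMSO pinned → 40 h at 37 C → luminescence read at 0, 8, 16, 24, 32, 40 h.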

[11] = qHTS RealTime-Glo MT Cell Viability Assay in HEK293 cells - 8 hour (AID 1224887); also: top concentration of the series differs between compounds; nearly all actives have a fitted effect of over 50% in size
In short: as §3

[12] = A CellTox Green Cytotoxicity Assay to monitor cytotoxicity in HEK293 cells - 16 hour (AID 1224888); also: nearly all actives have a fitted effect of over 35% in size
In short: as §4

[13] = qHTS RealTime-Glo MT Cell Viability Assay in HepG2 cells - 0 hour (AID 1224889); also: nearly all actives have a fitted effect of over 50% in size
In short: as §1

[14] = A CellTox Green Cytotoxicity Assay to monitor cytotoxicity in HepG2 cells - 8 hour (AID 1224890); also: nearly all actives have a fitted effect of over 45% in size
In short: as §2

[15] = qHTS assay to identify small molecule antagonists of the estrogen receptor alpha (ER-alpha) signaling pathway using the BG1 cell line in the presence of 0.1 nM 17-beta-estradiol - cell viability counter screen (AID 1259241); also: nearly all actives have a fitted effect of over 40% in size
In short: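 CellTiter-Fluor read (30 min, 37C) on ER-alpha/ERE-luc VM7Luc4E2 cells; 22 hr compound treatment; agonist 0.1 nM E2 final; same-well multiplex.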

[16] = qHTS assay to identify small molecule antagonists of the androgen receptor (AR) signaling pathway using the MDA cell line in the presence of 0.5 nM R1881 - cell viability counter screen (AID 1259242); also: nearly all actives have a fitted effect of over 45% in size
In short: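 Live-cell protease fluorescence, CellTiter-Fluor, 30 min at 37C. Cells: MDA-kb2, 3,000/well, preincubated 5 hr. Compounds plus 0.5 nM R1881 final, 16 hr, 37C, 0% CO2.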

[17] = target: Estrogen receptor (Homo sapiens) (UniProt P03372); experiment: qHTS assay to identify small molecule antagonists of the estrogen receptor alpha (ER-alpha) signaling pathway using the BG1 cell line in the presence of 0.1 nM 17-beta-estradiol (AID 1259244); also: nearly all actives have a fitted effect of over 50% in size
In short: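 Luminescence after ONE-Glo (30 min, room temperature) measured ERE-luciferase activity in VM7Luc4E2 cells treated 22 h with compound and 0.1 nM final 17beta-estradiol as stimulator.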

[18] = qHTS assay to identify small molecule HDAC inhibitors (AID 1259364)
In short: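 HCT-116 (wild type), 1,500 cells/well, overnight; compound 2 hr 37C 5% CO2; HDAC-Glo I/II reagent 30 min RT; luminescence readout.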

[19] = qHTS assay to identify small molecule phospholipidosis (PLD) inducers (AID 1259344; active = well fitted curve in the direction sought with a large enough effect; an effect the other way counts as inactive or inconclusive)
In short: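 Read-out is LipidTOX Red fluorescence (ex 595/em 615) imaged in HepG2 cells after 24 h compound exposure at 37 C, with Hoechst nuclear counterstain (ex 352/em 461) allowing per-cell normalisation.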

Measured: Potency

Sequence of Estrogen receptor (Homo sapiens) (P03372 whole entry, looked up): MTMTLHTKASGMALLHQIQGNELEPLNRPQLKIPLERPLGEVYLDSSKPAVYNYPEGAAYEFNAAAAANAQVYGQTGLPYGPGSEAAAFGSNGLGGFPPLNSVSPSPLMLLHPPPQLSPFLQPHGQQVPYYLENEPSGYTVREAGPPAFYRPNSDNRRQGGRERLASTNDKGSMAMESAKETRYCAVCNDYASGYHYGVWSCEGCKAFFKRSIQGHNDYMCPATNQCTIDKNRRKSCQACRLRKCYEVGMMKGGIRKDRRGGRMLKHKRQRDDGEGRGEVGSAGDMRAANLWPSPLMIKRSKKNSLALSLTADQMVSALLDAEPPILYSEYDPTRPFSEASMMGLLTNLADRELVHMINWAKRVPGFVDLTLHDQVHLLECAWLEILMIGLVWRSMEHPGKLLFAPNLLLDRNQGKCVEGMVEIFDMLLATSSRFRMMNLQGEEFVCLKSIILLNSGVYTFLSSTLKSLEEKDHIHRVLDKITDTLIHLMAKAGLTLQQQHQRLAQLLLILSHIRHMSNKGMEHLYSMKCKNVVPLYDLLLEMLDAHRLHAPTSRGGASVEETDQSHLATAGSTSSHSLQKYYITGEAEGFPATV

c1ccc2scnc2c1
inactive: [1] | [2] | [3] | [4] | [5] | [6] | [7] | [8] | [9] | [10] | [11] | [12] | [13] | [14] | [15] | [16] | [17] | [18]

COc1ccc(Nc2ccccc2)c(C)c1
inactive: [1] | [2] | [3] | [4] | [5] | [6] | [7] | [8] | [9] | [10] | [11] | [12] | [13] | [14] | [15] | [16] | [17] | [18]

Cc1cccc(O)c1
inactive: [1] | [2] | [3] | [4] | [5] | [6] | [7] | [8] | [9] | [10] | [11] | [12] | [13] | [14] | [15] | [16] | [17] | [18]

Cc1cc(C)c(C)cc1C
inactive: [1] | [2] | [3] | [4] | [5] | [6] | [7] | [8] | [9] | [10] | [11] | [12] | [13] | [14] | [15] | [16] | [17] | [18]

O=S1(=O)CC=CC1
inactive: [1] | [2] | [3] | [4] | [5] | [6] | [7] | [8] | [9] | [10] | [11] | [12] | [13] | [14] | [15] | [16] | [17] | [18]

Cc1ccc2oc(=O)ccc2c1
inactive: [1] | [2] | [3] | [4] | [5] | [6] | [7] | [8] | [9] | [10] | [11] | [12] | [13] | [14] | [15] | [16] | [17] | [18]

O=C(O)c1cc(=O)c2c(OCC(O)COc3cccc4oc(C(=O)O)cc(=O)c34)cccc2o1
inactive: [1] | [2] | [3] | [4] | [5] | [6] | [7] | [8] | [9] | [10] | [11] | [12] | [13] | [14] | [15] | [16] | [17] | [19] | [18]

c1c[nH]cn1
inactive: [1] | [2] | [3] | [4] | [5] | [6] | [7] | [8] | [9] | [10] | [11] | [12] | [13] | [14] | [15] | [16] | [17] | [18]

CC(=O)c1ccccc1
inactive: [1] | [2] | [3] | [4] | [5] | [6] | [7] | [8] | [9] | [10] | [11] | [12] | [13] | [14] | [15] | [16] | [17] | [18]

O=C(O)CC(C(=O)O)C(CC(=O)O)C(=O)O (stereo not given)
inactive: [1] | [2] | [3] | [4] | [5] | [6] | [7] | [8] | [9] | [10] | [11] | [12] | [13] | [14] | [15] | [16] | [17] | [18]

CCCCCCCCCCCCS
inactive: [1] | [2] | [3] | [4] | [5] | [6] | [7] | [8] | [9] | [10] | [11] | [12] | [13] | [14] | [15] | [16] | [17] | [18]

CCN(CC)c1ccc(C(=O)c2ccccc2C(=O)O)c(O)c1
inactive: [1] | [2] | [3] | [4] | [5] | [6] | [7] | [8] | [9] | [10] | [11] | [12] | [13] | [14] | [15] | [16] | [17] | [18]

CC(=O)OCC(=O)[C@@]12N=C(C)O[C@@H]1C[C@H]1[C@@H]3CCC4=CC(=O)C=C[C@]4(C)[C@H]3[C@@H](O)C[C@@]12C
inactive: [1] | [2] | [3] | [4] | [5] | [6] | [7] | [8] | [9] | [10] | [11] | [12] | [13] | [14] | [15] | [16] | [17] | [19] | [18]

CCCCC(CC)COC(=O)CS (stereo not given)
inactive: [1] | [2] | [3] | [4] | [5] | [6] | [7] | [8] | [9] | [10] | [11] | [12] | [13] | [14] | [15] | [16] | [18]

CCCCCCCCC/C=C/CC1CC(=O)OC1=O (stereo not given)
inactive: [1] | [2] | [3] | [4] | [5] | [6] | [7] | [8] | [9] | [10] | [11] | [12] | [13] | [14] | [15] | [16] | [18]

From PubChem BioAssay (Tox21)
